Measured values reported in PubChem BioAssay.
Activity calls are given as the source filed them. No rule for the calls is given here.

molecular target: Pantothenate synthetase (Mycobacterium tuberculosis (strain ATCC 25618 / H37Rv)) (UniProt P9WIL5); assay: Coupled enzyme confirmation of inhibitors against recombinant Mtb PanC (AID 375); conditions: coupled enzyme assay; at 10 µM, active compounds read high;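 also: 0% = full reaction with vehicle and 100% = no enzyme background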
Sequence (P9WIL5 whole entry, looked up): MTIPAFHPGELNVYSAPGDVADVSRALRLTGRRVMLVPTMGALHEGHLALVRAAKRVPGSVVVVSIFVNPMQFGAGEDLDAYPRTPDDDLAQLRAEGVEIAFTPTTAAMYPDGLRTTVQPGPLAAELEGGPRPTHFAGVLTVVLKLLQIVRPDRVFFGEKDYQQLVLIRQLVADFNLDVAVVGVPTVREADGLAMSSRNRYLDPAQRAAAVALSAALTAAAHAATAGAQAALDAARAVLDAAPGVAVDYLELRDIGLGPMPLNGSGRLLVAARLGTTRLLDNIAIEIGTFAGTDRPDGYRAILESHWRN

SMILES	inhibition
Cc1ccc(-c2cc(C(=O)Nc3cc(C)ccc3C)[nH]n2)c(O)c1	0% (inactive)
CCOC(=O)CNC(=O)CSc1nc(N)cc(N)n1	1% (inactive)
CC(=O)c1cc(-c2ccc(F)cc2)n(CCC(=O)Nc2cc(C)[nH]n2)c1C	4% (inactive)
CCOc1cc(S(=O)(=O)N2CCC(Cc3ccccc3)CC2)c(OCC)cc1-n1cnnn1	7% (inactive)
Cn1nc(-c2ccc(N3CCCCC3)c(NC(=O)c3ccco3)c2)c2ccccc2c1=O	0% (inactive)
CC(NC(=O)C1CC1)C(c1cccs1)N1CCN(c2ccccc2)CC1 (stereo not given)	0% (inactive)
CCOC(=O)N1CCC(NC(=O)CSCc2nc(-c3cccc(OC)c3)oc2C)CC1	0% (inactive)
CCOC(=O)CC(=O)c1cc(OC)c(OC)c(OC)c1	0% (inactive)
Cc1ccc(Cn2c(C(=O)NCCCN3CCOCC3)cc3sccc32)cc1	2% (inactive)
COc1cccc(-n2c(SCC(=O)N3CCCC3)nc3c([nH]c4ccccc43)c2=O)c1	0% (inactive)
Cc1cc(C(=O)COC(=O)c2n[nH]c3ccccc23)c(C)n1C	0% (inactive)
O=C(CN1C(=O)CSC1=O)Nc1ccc(N2CCOCC2)cc1	7% (inactive)
COC(=O)C1=C(C)NC(C)=C(C(=O)OC)C1c1ccccc1[N+](=O)[O-]	0% (inactive)
COCCNC(=O)CN(C)S(=O)(=O)c1ccc2c(c1)OCCO2	7% (inactive)
Cn1c(SCc2cccc3ccccc23)nnc1-c1ccco1	0% (inactive)
Cn1cnc2c1c(=O)[nH]c(=O)n2C	0% (inactive)
COc1cccc(C2CC(c3ccc(F)cc3)Nc3nc(N)nn32)c1 (stereo not given)	0% (inactive)
O=C(OCC(=O)N1CCC(Cc2ccccc2)CC1)c1ccc[nH]c1=O	0% (inactive)
CCC(C(=O)Nc1ncccn1)(C(F)(F)F)C(F)(F)F	0% (inactive)
CN1CCc2c(sc3c2c(=O)n(-c2ccccc2)c2nnc(SCc4ccc(F)cc4)n32)C1	0% (inactive)

SMILES	inhibition
O=C(CSc1ccc(-c2ccccc2)nn1)N1CCOCC1	0% (inactive)
Cc1c(NC(=O)C(C)OC(=O)COc2cccc3c2OC(C)(C)C3)c(=O)n(-c2ccccc2)n1C (stereo not given)	5% (inactive)
Cc1ccc2c(c1)N(CC(=O)N1CCCCC1c1cccnc1)C(=O)CO2 (stereo not given)	0% (inactive)
COc1cccc(C(=O)Nc2ncc3c(n2)CC(C)CC3=O)c1 (stereo not given)	5% (inactive)
CC(=O)OC1c2ccccc2C(=O)N1Cc1ccccc1Cl (stereo not given)	0% (inactive)
CC(=O)N(C(C)=O)c1c(C#N)c(C)n(-c2ccccc2)c1C(=O)c1ccccc1	0% (inactive)
CS(=O)(=O)c1ccc2nc(NC(=O)C3C4C=CC(C4)C3C(=O)O)sc2c1 (stereo not given)	1% (inactive)
Cc1ccc(S(=O)(=O)N2CCN(CCO)CC2)cc1-c1nnc2c3ccccc3c(C)nn12	0% (inactive)
CC(C)C(NC(=O)c1ccc(S(=O)(=O)N2CCOCC2)cc1)c1nc2ccccc2[nH]1 (stereo not given)	0% (inactive)
CCC12CN3CC(CC)(CN(C1)C3c1ccc(OC(C)C)cc1)C2=O (stereo not given)	9% (inactive)
CCNc1nc(N2CCCCC2)nc(-n2nnc(C(=O)OCC)c2C)n1	2% (inactive)
COc1ccc(NC(=O)CCCN2C(=O)C3C4C=CC(C4)C3C2=O)c(OC)c1 (stereo not given)	2% (inactive)
CCc1cc(=O)oc2c(CN3CCN(C)CC3)c(O)c(Cl)cc12	5% (inactive)
Cc1cccc(-n2ncc3c(NCCCO)ncnc32)c1	2% (inactive)
Cc1ccc(-c2noc(CCC(=O)NCCc3ccccc3Cl)n2)cc1	1% (inactive)
COc1ccccc1N1CCN(CCCNC(=O)Nc2ccccc2)CC1	10% (inactive)
COc1ccccc1NC(=O)N1CCCC1C(=O)NC1CCCCC1 (stereo not given)	0% (inactive)
CCOc1cc(C(=O)NCC2CCCO2)cc(OCC)c1OCC (stereo not given)	3% (inactive)
CS(=O)(=O)N(CC(=O)Nc1ccc2c(c1)OCCO2)Cc1ccccc1	2% (inactive)
CCOc1cc(C2C(C(=O)c3ccccc3)=C(C(=O)OC)Nc3nnnn32)ccc1O (stereo not given)	0% (inactive)
